Reference: the supplement of paper PMC6555819

Assays:
Assay in all cases: PBM binding z-score (relative to random genomic background probes); higher = stronger binding; sequences stand for … in GC…GCGATTGACAGCGTAGAATGAAGG
[1] = system: FXR:RXRa (NR concentration 270 nM, RXRa partner concentration 90 nM)
How it was run: (§1)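 Ligand-free nuclear receptor dimers were bound for 1 h to custom Agilent 4×180K protein-binding microarrays. Detection used antibodies against each partner (one per run). Binding z-scores rest on regression-normalized fluorescence, with random background probes as the reference.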

[2] = system: LXRa:RXRa (NR concentration 270 nM, RXRa partner concentration 90 nM)
How it was run: as §1

[3] = system: LXRa homodimer (NR concentration 270 nM)
How it was run: as §1

[4] = system: LXRb:RXRa (NR concentration 270 nM, RXRa partner concentration 90 nM)
How it was run: as §1

[5] = system: LXRb homodimer (NR concentration 270 nM)
How it was run: as §1

[6] = system: PPARa:RXRa (NR concentration 270 nM, RXRa partner concentration 90 nM)
How it was run: as §1

[7] = system: PPARg:RXRa (NR concentration 180 nM, RXRa partner concentration 90 nM)
How it was run: as §1

[8] = system: PPARg:RXRa 270nM:90nM, anti-RXR (NR concentration 270 nM, RXRa partner concentration 90 nM)
How it was run: as §1

[9] = system: PPARg:RXRa 30nM:10nM, anti-RXR (NR concentration 30 nM, RXRa partner concentration 10 nM)
How it was run: as §1

[10] = system: PPARg:RXRa 90nM:30nM, anti-RXR (NR concentration 90 nM, RXRa partner concentration 30 nM)
How it was run: as §1

[11] = system: PPARg:RXRa DBDmut IVT, anti-RXR (DBD mutation: RXRa K156A/R161A, NR concentration 270 nM, RXRa partner concentration 90 nM)
How it was run: as §1

[12] = system: PPARg:RXRa IVT, anti-PPARg (NR concentration 270 nM, RXRa partner concentration 90 nM)
How it was run: as §1

[13] = system: PPARg DBDmut:RXRa IVT, anti-PPARg (DBD mutation: PPARg1 K132A/R137A, NR concentration 270 nM, RXRa partner concentration 90 nM)
How it was run: as §1

[14] = system: PPARg DBDmut IVT, anti-PPARg (DBD mutation: PPARg1 K132A/R137A, NR concentration 270 nM)
How it was run: as §1

[15] = system: PPARg homodimer (NR concentration 180 nM)
How it was run: as §1

[16] = system: PXR:RXRa (NR concentration 270 nM, RXRa partner concentration 90 nM)
How it was run: as §1

[17] = system: PXR homodimer (NR concentration 270 nM)
How it was run: as §1

[18] = system: RARa:RXR (NR concentration 270 nM, RXRa partner concentration 90 nM)
How it was run: as §1

[19] = system: RARa homodimer (NR concentration 270 nM)
How it was run: as §1

[20] = system: RARb:RXRa (NR concentration 270 nM, RXRa partner concentration 90 nM)
How it was run: as §1

| Sequence | PBM binding z-score [1] | PBM binding z-score [2] | PBM binding z-score [3] | PBM binding z-score [4] | PBM binding z-score [5] | PBM binding z-score [6] | PBM binding z-score [7] | PBM binding z-score [8] | PBM binding z-score [9] | PBM binding z-score [10] | PBM binding z-score [11] | PBM binding z-score [12] | PBM binding z-score [13] | PBM binding z-score [14] | PBM binding z-score [15] | PBM binding z-score [16] | PBM binding z-score [17] | PBM binding z-score [18] | PBM binding z-score [19] | PBM binding z-score [20] |
| --- | --- | --- | --- | --- | --- | --- | --- | --- | --- | --- | --- | --- | --- | --- | --- | --- | --- | --- | --- | --- |
| TCATATAGGTAATACAGGTGTAAGTCGGCATCTA | 1.11 | 1.19 | 0.352 | 0.876 | 0.401 | 1.28 | 1.06 | 2.23 | 3.93 | 3 | 3.63 | 2.43 | 1.94 | 1.17 | 1 | 0.767 | 0.343 | 0.844 | 1.25 | 0.255 |
| GCAATTAGTTGAAAGGGCAACCGAATGATTCTCG | 0.0908 | 0.491 | 0.0352 | 0.496 | -0.314 | 2.69 | 3.22 | 5.14 | 3.49 | 5.31 | 0.317 | 1.39 | 0.151 | 0.483 | 0.967 | 0.692 | 0.161 | 1.46 | 1.18 | 2.15 |
| TCATATATGTAAATGCTAGGTGAAAGTCCGATCT | 0.494 | 0.5 | 0.273 | 0.561 | 0.139 | 0.627 | 0.741 | 1.86 | 3.23 | 2.59 | 2.12 | 0.736 | 1.47 | 0.87 | -0.136 | 0.601 | 0.0676 | 0.644 | 0.525 | 0.329 |
| ATCTCTAGGTAACAAGTTCAGGGAAAGAGAGGAC | 1.08 | 1.19 | 0.665 | 1.09 | 1.23 | 1.97 | 1.74 | 2.3 | 1.06 | 1.99 | 3.5 | 3.06 | 1.15 | 2.01 | 1.61 | 1.74 | 1.82 | 1.32 | 1.58 | 1.69 |
| ATATCAAGGTGATCGTGAGGTCGTTGATACTAAC | 1.97 | 1.33 | 0.367 | 1.31 | 0.595 | 1.82 | 0.923 | 0.763 | 0.0904 | 0.846 | 1.67 | 2.27 | 1.01 | 1.33 | 0.347 | 3.24 | 1.18 | 2.03 | 0.406 | 1.69 |
| TGAATAAGGTTAAAGATCAGGGAACGTGGCGTCG | 2.83 | 2.57 | 0.114 | 1.71 | 0.337 | 3.91 | 4.41 | 5.68 | 4.08 | 5.9 | 1.52 | 2.45 | 0.601 | 0.358 | 1.06 | 1.73 | 0.429 | 3.27 | 0.953 | 2.35 |
| GTACCAAGGTGAAGAGGTCGTTGATGAGTAGGCG | 1.67 | 1.32 | 0.0368 | 1.13 | -0.425 | 3 | 1.95 | 2.49 | 0.544 | 1.72 | 1.79 | 2.51 | -0.57 | -0.181 | 1.37 | 2.15 | 0.607 | 2.68 | -0.129 | 2.35 |
| CCTTACGGGTGACTGACAGGTTATAGCATTTGGA | 0.488 | 0.771 | -0.154 | 0.347 | -0.474 | 1.2 | 0.53 | 0.218 | 0.1 | -0.0326 | 1.95 | 1.09 | 0.0764 | -0.581 | 0.697 | 0.299 | -0.0252 | 0.82 | 0.181 | 0.546 |
| TCTTGTGGATCAAAGGTTAAGAAAGCCGAAGCCT | 1.78 | 1.88 | 0.101 | 2.08 | 0.0498 | 4.58 | 7.94 | 7.64 | 7.24 | 8.31 | 1.84 | 3.48 | 0.81 | -0.181 | 1.3 | 1.98 | -0.205 | 2.8 | 0.693 | 1.82 |
| CTCGAAAGGTCGTGCTCAGGTGAGTTTACCAAAC | 5.01 | 4.08 | 0.0619 | 3.31 | 0.366 | 4.6 | 1.98 | 3.86 | 1.67 | 2.65 | 0.999 | 1.89 | 0.777 | 0.0952 | 3.04 | 3.93 | 1.33 | 4.47 | 0.43 | 3.79 |
| AATACAGGGTCGTCGTAGGCCAGAGTACGCACAG | 2.12 | 1.97 | 0.0247 | 1.42 | 0.00201 | 2.91 | 1.93 | 1.36 | 0.194 | 0.808 | -0.0628 | 0.91 | 0.684 | 0.302 | 0.517 | 1.7 | 0.241 | 2.19 | 0.296 | 1.72 |
| ATCGAAAGGGCGACGAGGTGAGTATACACCGTTT | 0.314 | 0.222 | -0.247 | 0.0783 | -0.352 | 0.902 | 0.873 | 0.152 | 0.164 | -0.136 | -0.129 | 0.9 | 0.582 | 0.302 | 0.304 | 0.264 | 0.172 | 0.542 | 0.176 | 1.74 |
| CGGACTAGGTCAAGGACAGTGAATCTCCGCACGC | 2.94 | 1.81 | -0.0937 | 1.01 | -0.662 | 3.77 | 5.95 | 5.25 | 2.5 | 4.61 | 7.61 | 7.26 | -0.333 | -0.703 | 0.837 | 0.934 | -0.0489 | 1.7 | 0.338 | 3.49 |
| CAAACTAGGTCAAAGGTCATAGTCGAGCCAACCA | 7.9 | 6.85 | 5.6 | 6.78 | 2.18 | 7.62 | 14 | 11.2 | 12.9 | 13.1 | 8.7 | 9.39 | 3.36 | 4.08 | 5.55 | 7.06 | 1.04 | 8.82 | 2.53 | 5.59 |
